Data taken from PubChem BioAssay AID1159580 (chemical genetic matrix, 2015).
The campaign covered roughly 5,500 compounds. About 2,000 (36%) were called active. Another 18% or so got no clear call; they are omitted. Rule as the data show it: active = normalized growth mostly below about 0.91 (no sharp cut-off); inconclusive = no clear call, values can overlap the other calls; inactive = mostly above about 0.92. The list shows a part of the results.

Test: chemical genetic growth profiling, strain panel (AID 1159580);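 also: tested at 20 µM; growth read once vehicle control cultures reached saturation at 30 °C; 1 = growth at the plate median or of vehicle wells; lower values mean less growth of the strain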
Settings: S. cerevisiae deletion strains, growth OD

Measured: normalized growth

CCCCCCCCCCC[C@@H](C[C@H]1OC(=O)[C@H]1CCCCCC)OC(=O)[C@@H](CC(C)C)NC=O
inactive: locus YAL013W, strain DEP1, active compounds read low 1.05 | locus YAL021C, strain ccr4, active compounds read low 1.01 | locus YAL026C, strain drs2, active compounds read low 1.05 | locus YAL030W, strain snc1, active compounds read low 1.03 | locus YBL061C, strain skt5, active compounds read low 1.02 | locus YBR009C, strain hhf1, active compounds read low 1.04 | locus YBR021W, strain FUR4, active compounds read low 1.05 | locus YBR023C, strain chs3, active compounds read low 0.994 | locus YBR171W, strain sec66, active compounds read low 1.06 | locus YBR229C, strain ROT2, active compounds read low 1.02 | locus YBR231C, strain swc5, active compounds read low 0.965 | locus YBR279W, strain paf1, active compounds read low 1 | locus YCL011C, strain gbp2, active compounds read low 1.05 | locus YCL016C, strain dcc1, active compounds read low 1.01 | locus YCL029C, strain bik1, active compounds read low 1.03 | locus YCL061C, strain MRC1, active compounds read low 1.05 | locus YCL069W, strain vba3, active compounds read low 1.05 | locus YCR088W, strain abp1, active compounds read low 1.02 | locus YDL005C, strain med2, active compounds read low 1.03 | locus YDL035C, strain GPR1, active compounds read low 1.05 | locus YDL040C, strain nat1, active compounds read low 1 | locus YDL074C, strain BRE1, active compounds read low 1.05 | locus YDL101C, strain DUN1, active compounds read low 1.02 | locus YDL134C, strain PPH21, active compounds read low 1.02 | locus YDL185W, strain tfp1, active compounds read low 0.992 | locus YDL192W, strain arf1, active compounds read low 1.03 | locus YDR001C, strain nth1, active compounds read low 1.05 | locus YDR069C, strain doa4, active compounds read low 1.02 | locus YDR101C, strain arx1, active compounds read low 1.03 | locus YDR137W, strain rgp1, active compounds read low 0.978 | locus YDR150W, strain NUM1, active compounds read low 1.06 | locus YDR159W, strain sac3, active compounds read low 1.01 | locus YDR162C, strain NBP2, active compounds read low 1.02 | locus YDR195W, strain ref2 1.02 | locus YDR297W, strain sur2, active compounds read low 1.04 | locus YDR318W, strain mcm21, active compounds read low 1.01 | locus YDR334W, strain swr1, active compounds read low 1.03 | locus YDR335W, strain msn5, active compounds read low 1.05 | locus YDR388W, active compounds read low 1.02 | locus YDR392W, strain spt3, active compounds read low 1.1 | locus YDR502C, strain sam2, active compounds read low 1.03 | locus YEL003W, strain gim4, active compounds read low 1.02 | locus YEL037C, strain rad23, active compounds read low 1.06 | locus YEL061C, strain CIN8 (second series), active compounds read low 1.04 | locus YEL061C, strain CIN8, active compounds read low 1.01 | locus YER015W, strain faa2, active compounds read low 1.02 | locus YER016W, strain bim1, active compounds read low 1.01 | locus YER110C, active compounds read low 1.02 | locus YER111C, strain swi4, active compounds read low 1.06 | locus YER155C, strain BEM2 (second series), active compounds read low 1.07 | locus YER155C, strain BEM2, active compounds read low 1.03 | locus YER167W, strain BCK2, active compounds read low 1.02 | locus YFR010W, strain ubp6, active compounds read low 1.05 | locus YGL078C, strain dbp3, active compounds read low 1.03 | locus YGL086W, strain mad1, active compounds read low 1.01 | locus YGL167C, strain pmr1, active compounds read low 0.994 | locus YGL173C, strain kem1, active compounds read low 1.04 | locus YGL227W, strain vid30, active compounds read low 1.02 | locus YGL240W, strain doc1, active compounds read low 1.06 | locus YGL248W, strain PDE1, active compounds read low 1.03 | locus YGL253W, strain hxk2, active compounds read low 1.04 | locus YGR078C, strain PAC10, active compounds read low 1.05 | locus YGR135W, strain pre9, active compounds read low 1.02 | locus YGR252W, strain gcn5, active compounds read low 1.08 | locus YHR013C, strain ard1, active compounds read low 1.03 | locus YHR027C, strain rpn1, active compounds read low 1.05 | locus YHR030C, strain SLT2, active compounds read low 1.04 | locus YHR079C, strain IRE1 (second series), active compounds read low 1 | locus YHR094C, strain hxt1, active compounds read low 1 | locus YHR129C, strain ARP1, active compounds read low 1.04 | locus YHR142W, strain chs7, active compounds read low 1.04 | locus YHR200W, strain rpn10, active compounds read low 1.03 | locus YIL066C, strain RNR3, active compounds read low 1.03 | locus YIL073C, strain SPO22, active compounds read low 1.06 | locus YIL125W, strain kgd1, active compounds read low 1 | locus YIR030C, strain dcg1, active compounds read low 1.03 | locus YJL092W, strain hpr5, active compounds read low 1.04 | locus YJL095W, strain BCK1 (second series), active compounds read low 1.03 | locus YJL095W, strain BCK1, active compounds read low 1.05 | locus YJL115W, strain asf1, active compounds read low 1.06 | locus YJL129C, strain trk1, active compounds read low 1.04 | locus YJL134W, strain LCB3, active compounds read low 1.02 | locus YJL154C, strain vps35, active compounds read low 1.07 | locus YJL164C, strain tpk1, active compounds read low 1.04 | locus YJL166W, strain qcr8, active compounds read low 1.04 | locus YJL168C, strain set2, active compounds read low 1 | locus YJL187C, strain SWE1 (second series), active compounds read low 1.03 | locus YJL187C, strain SWE1, active compounds read low 1.04
